# Hits are enriched below; roughly 0.5% of the tested compounds scored in any of these assays.
# E coli growth-1 = E. coli growth inhibition. AID 1053175. OD600 absorbance (concentration not given with the values). Escherichia coli growth, OD600, 23 h; stronger effect = lower value. actives 0.21% (n = 330,000);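 active = OD600 absorbance below the run mean of sample wells minus 3.6 SD, in any replicate, cut at about 0.56 in these data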
# Tat export inh = blocks Tat-dependent protein export in E. coli; E. coli MC4100 TorA-mCherry Tat export, fluorescence; inhibition, % at 10 µM; actives 0.036% (n = 340,000); AID 488895;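 active = mean replicate inhibition at least 50% and at least half of replicates individually reaching 50%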;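 note: exported cargo escapes ClpAP degradation while cytoplasmic cargo is degraded and loses fluorescence; 0% = median of neutral control wells and 100% = median of NaSCN control wells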
# E coli growth-2 = bacterial growth inhibition, counter-screen for AddAB inhibitors | E. coli V3065 growth, OD600 absorbance, 18 h | inhibition, % at 11.9 µM | actives 0.27% (n = 330,000) | AID 449728;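 active = inhibition above the campaign's mean inhibition across all tested compounds plus 3 SD, cut at about 9.9% in these data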;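 note: uninfected addAB+ strain grown without phage in ampicillin broth; 0% = DMSO wells and 100% = ciprofloxacin 0.95 µg/ml wells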
# phage Ecoli inh = E. coli growth loss with phage present; growth absorbance; inhibition, % at 11.9 µM; AID 651602; actives 0.26% (n = 360,000); in the data active = inhibition above about 11%
# AddAB inh = less growth of phage-infected E. coli with AddAB | E. coli expressing H. pylori AddAB, absorbance growth | inhibition, % at 11.9 µM | actives 0.29% (n = 330,000) | AID 435030; in the data active = inhibition above about 12%;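 note: 0% = vehicle wells of infected cells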
# AddAB conf = growth loss of T4-infected E. coli expressing H. pylori AddAB, confirmed | shares compounds with AddAB inh | E. coli V3065 expressing H. pylori AddAB, T4 phage, OD; T4 phage with gene 2 nonsense mutations | inhibition, % at 11.9 µM | actives 64% (n = 880) | AID 488942;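 active = mean inhibition above a set limit taken from the earlier primary screen, cut at about 13% in these data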;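 note: higher means less bacterial growth since AddAB block lets phage replicate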
# RecBCD counter = counter-screen: growth loss of RecBCD+ E. coli with mutant T4 phage; shares compounds with AddAB inh; E. coli V66 + mutant T4 phage, OD growth; inhibition, % at 11.9 µM; actives 73% (n = 880); AID 488955;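 active = mean inhibition above the mean of solvent-only control wells plus 3 SD, cut at about 4% in these data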;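 note: optical density read after an 18 h incubation at 37 °C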
# Bact viability = counter-screen: bacterial growth inhibition; shares compounds with AddAB inh; bacterial viability, absorbance (AddAB counterscreen); inhibition, % at 11.9 µM; actives 35% (n = 880); in the data active = inhibition above about 25%
# RecBCD conf = growth loss of phage-infected V66 E. coli, RecBCD confirmation screen; shares compounds with phage Ecoli inh; E. coli V66 + T4 2- phage, growth OD; inhibition, % at 11.9 µM; actives 45% (n = 890);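 active = mean inhibition over triplicates exceeding the hit threshold derived in the original primary screen, cut at about 11% in these data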
# Ecoli viability = inhibits E. coli viability, flagging RecBCD hits as nonselective; shares compounds with phage Ecoli inh; actives 29% (n = 890); absorbance (OD) growth; inhibition, % at 11.9 µM; in the data active = inhibition above about 20%;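 note: E. coli strain V66 grown with compound alone and no phage infection; 0% = bacteria with DMSO vehicle only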
# AddAB counter = growth loss of phage-infected AddAB E. coli, RecBCD counter-screen | shares compounds with phage Ecoli inh | E. coli expressing H. pylori AddAB + T4 phage, OD growth; gene 2 mutant T4, recBCD-deleted host | inhibition, % at 11.9 µM | actives 45% (n = 890) | AID 651984;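 active = mean inhibition above the solvent-only control wells' mean plus 3 SD, cut at about 22% in these data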;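 note: higher means less bacterial growth from phage killing when AddAB is blocked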
# Starred values were filed as active, the others as inactive; nt = no result shown.
SMILES,E coli growth-1,Tat export inh,E coli growth-2,phage Ecoli inh,AddAB inh,AddAB conf,RecBCD counter,Bact viability,RecBCD conf,Ecoli viability,AddAB counter
Cn1c(O)c(/C=N/NC(=O)c2cc3ccccc3cc2O)c2ccccc21,nt,4,25*,22*,23*,25*,25*,22,19*,23*,30*
CCCCNC(=O)c1cn(CC)c2cc(N3CCN(C)CC3)c(F)cc2c1=O,0.071*,nt,98*,97*,100*,98*,100*,99*,103*,104*,104*
NCC1OC(OC2C(N)CC(N)C(OC3OC(CO)C(O)C(N)C3O)C2O)C(N)CC1O (configuration not stated),0.68,nt,nt,nt,nt,nt,nt,nt,nt,nt,nt
COc1ccc(-c2oc3c(OC)c(OC)c(OC)c(O)c3c(=O)c2OC)cc1OC,0.7,3,8,12*,13*,8,4.1*,6,4,6,5
C/C(N=Nc1nc2ccccc2s1)=N\Nc1ccccc1O,nt,-6,11*,33*,15*,32*,34*,31*,24*,27*,39*
O=C(CCN1C(=O)/C(=C\c2ccccc2)SC1=S)NNC(=O)c1ccccc1O,0.72,12,9,8,16*,3,5.0*,4,nt,nt,nt
N#CCCn1cc(C=NNC(=O)c2ccncc2)c(-c2ccc(F)cc2)n1,0.7,nt,nt,nt,nt,nt,nt,nt,nt,nt,nt
CCOC(=O)c1sc(NC(=O)Nc2ccccc2Cl)cc1C,0.7,-4,6,8,4,nt,nt,nt,nt,nt,nt
COc1ccc(C)c2sc(=NC(=O)c3ccc(C(C)=O)cc3)n(C)c12,0.66,-7,0,2,3,nt,nt,nt,nt,nt,nt
CC(NC(=O)C1CCCCC1)C(c1cccs1)N1CCOCC1 (configuration not stated),0.75,0,-2,97*,1,nt,nt,nt,2,2,2
CCn1cc(C(=O)NCCC(C)C)c(=O)c2cc(F)c(N3CCN(C)CC3)cc21,0.066*,9,99*,40*,100*,99*,59*,99*,19*,36*,93*
O=C(NC(Nc1nc2ccc([N+](=O)[O-])cc2s1)(C(F)(F)F)C(F)(F)F)c1ccccc1Cl,0.59,-2,11*,15*,14*,nt,nt,nt,8,11,6
O=C(Nc1ccccc1)Nc1cc(Cl)cc(Cl)c1,nt,-14,9,11,7,nt,nt,nt,nt,nt,nt
CCSc1nnc(NC(=O)c2cnccn2)s1,0.72,nt,0,nt,1,nt,nt,nt,nt,nt,nt
COc1cccc(C=NNC(=O)c2cc(OCC(F)(F)F)ccc2OCC(F)(F)F)c1,0.69,nt,nt,nt,nt,nt,nt,nt,nt,nt,nt
C=CCC(CC(=O)NCCO)C(=O)NCC(OC(=O)C(CC=C)Cc1ccc(F)cc1)c1ccccc1 (configuration not stated),0.65,nt,nt,nt,nt,nt,nt,nt,nt,nt,nt
O=C1C=C(c2ccc(-c3ccccc3)c(F)c2)CC(c2ccc(F)cc2)C1 (configuration not stated),0.64,nt,nt,nt,nt,nt,nt,nt,nt,nt,nt
O=S(=O)(Nc1ncccn1)c1ccc(NC(=S)Nc2ccc(Cl)cc2)cc1,nt,22,6,11*,7,nt,nt,nt,4,3,5
C=C1CCN(C(CC(C)C)C(=O)NCCC(C)C)S(=O)(=O)c2ccccc21 (configuration not stated),0.67,nt,nt,nt,nt,nt,nt,nt,nt,nt,nt
CC(=O)NC(c1ccccc1)c1cc(Cl)c2cccnc2c1O (configuration not stated),0.63,23,18*,13*,17*,11,15*,4,5,9,10
Nc1nc(Cl)nc2c1ncn2C1CCC(CO)O1 (configuration not stated),nt,nt,nt,3,nt,nt,nt,nt,nt,nt,nt
